High-throughput results from PubChem.
GDH-TPI counter-1: inhibits GDH-TPI coupling enzymes, artifact for Mtb FBA screen | GDH-TPI coupled enzyme counterscreen, NADH absorbance | inhibition, % at 4.8 µM | 360,000 compounds, 1.2% hits; in the data active = inhibition above about 30%
CCHF vOTU inh: blocks the CCHF virus ovarian tumor domain protease; inhibition, % at 11.5 µM; CCHFV vOTU protease, Pep-AMC fluorescence; 370,000 compounds, 0.55% hits; in the data active = inhibition above about 30%
Vc quorum ag: induces V. cholerae light production without autoinducers; activation, % at 18.7 µM; 350,000 compounds, 0.16% hits; V. cholerae BH1578 lux reporter, luminescence, 6 h; AID 588436; in the data active = activation mostly above about 9.7%, no sharp cut-off
FBA Mtb inh: inhibits M. tuberculosis FBA enzyme; P9WQA3; purified M. tuberculosis FBA, fluorescence read-out; inhibition, % at 1 µM; 360,000 compounds, 2.3% hits; AID 588726
Target sequence (P9WQA3 whole entry, looked up): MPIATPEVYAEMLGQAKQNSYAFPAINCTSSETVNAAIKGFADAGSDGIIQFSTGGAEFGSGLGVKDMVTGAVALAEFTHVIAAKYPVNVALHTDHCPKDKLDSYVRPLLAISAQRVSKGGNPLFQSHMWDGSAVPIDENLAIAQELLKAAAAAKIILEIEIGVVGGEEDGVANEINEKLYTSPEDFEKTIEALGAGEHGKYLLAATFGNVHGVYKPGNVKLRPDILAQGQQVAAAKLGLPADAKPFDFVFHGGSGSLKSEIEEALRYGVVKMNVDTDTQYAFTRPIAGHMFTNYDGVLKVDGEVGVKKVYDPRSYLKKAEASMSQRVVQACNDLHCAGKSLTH
Mtb FBA confirm: confirmation of M. tuberculosis fructose-bisphosphate aldolase inhibitors; AID 651616; shares compounds with FBA Mtb inh; 5,600 compounds, 78% hits; inhibition, % at 1 µM; purified M. tuberculosis FBA, fluorescence read-out
GDH-TPI counter-2: inhibits GDH-TPI coupling enzymes, flagging Mtb FBA hits; inhibition, % at 1 µM; GDH-TPI coupled enzyme counterscreen, fluorescence; shares compounds with FBA Mtb inh; 5,600 compounds, 81% hits; in the data active = inhibition above about 10%
GDH-TPI dose: inhibits GDH-TPI coupling enzymes in dose response; 170 compounds, 79% hits; IC50, µM; shares compounds with FBA Mtb inh; AID 652145; GDH-TPI coupled enzyme assay, fluorescence, artifact counterscreen; call rule not given here
Each line names hits and unclear results; the compound was inactive in the other large screens (follow-up assays come after a bar, where shown). In the library only some 3.9% were active in any assay of this set; here they are far more common. Cut-off read from the data, not from the text of the source, unless noted: active = inhibition above about 27%; inactive = the rest.

COc1ccc(CCNc2oc(-c3ccco3)nc2C#N)cc1	FBA Mtb inh 53.9 | Mtb FBA confirm 144.7 | GDH-TPI counter-2 133.5
CCCCn1c(-c2ccc(F)c(F)c2)nc2cc3[nH]c(=O)c(C(C)C)nc3cc21	FBA Mtb inh 52 | Mtb FBA confirm 113 | GDH-TPI counter-2 92
CSc1ccc(S(=O)(=O)N(CC(=O)NCc2ccccn2)c2ccc(C)cc2)cc1	FBA Mtb inh 77 | Mtb FBA confirm 181 | GDH-TPI counter-2 141
Cc1cc(C)c2c(N)c(C(=O)NN3CC(=O)N(c4ccccc4)CC3=O)sc2n1	FBA Mtb inh 57 | Mtb FBA confirm 188 | GDH-TPI counter-2 129
N#Cc1nc(-c2cccs2)oc1N1CCN(Cc2ccccc2)CC1	FBA Mtb inh 51 | Mtb FBA confirm inactive | GDH-TPI counter-2 inactive | GDH-TPI dose 1.8
COCC(C)NC(=O)c1ccccc1OC(C)=O (stereo not given)	FBA Mtb inh 35 | Mtb FBA confirm 42 | GDH-TPI counter-2 38
CC1(C)Cc2c(C#N)c(NCCc3ccccc3)nc(-c3ccco3)c2CO1	FBA Mtb inh 35.2 | Mtb FBA confirm 170.7 | GDH-TPI counter-2 135.2
N#Cc1c(N2CCCCC2)nc(N2CCCCC2)c2c1CCN(Cc1ccccc1)C2	none
COc1ccc(NC(=O)C[C@H]2C(=O)N(c3ccc(OC)cc3)C[C@@H]2CSC)cc1	none
CCc1c(C)nc2c(-c3ccccc3)c[nH]n2c1=O	FBA Mtb inh 33 | Mtb FBA confirm inactive | GDH-TPI counter-2 inactive | GDH-TPI dose 8.1
N=c1nc(N)nc2n1NC(c1ccc(F)cc1)=CS2	none
FC(F)(F)c1ccccc1-c1ccc2nncn2c1	none
CCOC(=O)C1CCCN(S(=O)(=O)c2cc3[nH]c(=O)c(=O)[nH]c3cc2C)C1 (stereo not given)	FBA Mtb inh 48 | Mtb FBA confirm 83 | GDH-TPI counter-2 58
COc1cc(Cn2c(N)c(C#N)c3nc4ccccc4nc32)cc(OC)c1	FBA Mtb inh 109.4 | Mtb FBA confirm active | GDH-TPI counter-2 172.7
O=C(N/N=C/c1ccncc1)c1cc2ccccc2cc1O	none
CC(Oc1ccc2c3c(c(=O)oc2c1)CCC3)C(=O)N[C@@H](Cc1ccccc1)C(=O)O (stereo not given in full)	none
O=C(Nc1ccc(-c2cn3ccccc3n2)cc1)c1cccs1	none
O=c1oc2c3c4c(cc2c2c1CCC2)OCCN4CCC3	FBA Mtb inh 97 | Mtb FBA confirm 79 | GDH-TPI counter-2 58
COc1ccc(NC(=O)C2(C)Cc3c(-c4ccc(N(C)C)cc4)ccnc3O2)cn1 (stereo not given)	FBA Mtb inh 40.3 | Mtb FBA confirm 128.7 | GDH-TPI counter-2 102.6
O=C(O)C1CCCCC1C(=O)NCc1ccc2c(c1)OCO2 (stereo not given)	FBA Mtb inh 90 | Mtb FBA confirm active | GDH-TPI counter-2 162
CC1=C(C(=O)N2CCCC(N3CCN(c4ccccc4C)CC3)C2)OCCO1 (stereo not given)	none
CCCC(=O)Nc1ccc(-c2nc3cc(C)ccc3o2)cc1	FBA Mtb inh 96.2 | Mtb FBA confirm 75.7 | GDH-TPI counter-2 76.9
O=C(NCC(c1cccnc1)N1CCN(c2ccc(F)cc2)CC1)c1ccc2c(c1)OCO2 (stereo not given)	none
COc1ccc(Br)cc1CN(C)CC(O)COc1ccc(Br)cc1 (stereo not given)	FBA Mtb inh 53 | Mtb FBA confirm 67 | GDH-TPI counter-2 54
Cc1nc(CCNC(=O)CC2C(=O)NCCN2Cc2ccccc2)nc2c1CCC2 (stereo not given)	none
CCOC(=O)NN1C(=O)c2ccccc2NC1c1ccc(OC)cc1 (stereo not given)	FBA Mtb inh 40 | Mtb FBA confirm 140 | GDH-TPI counter-2 119
CC(=O)NN1C(=O)c2ccccc2NC1c1ccc(N(C)C)cc1 (stereo not given)	none
COc1ccc(C2C(C#N)=C(N)OC3=C2C(=O)CC(C)(C)C3)cc1Cn1nc(C)c([N+](=O)[O-])c1C (stereo not given)	FBA Mtb inh 39.3 | Mtb FBA confirm 54.1 | GDH-TPI counter-2 46.8
CC(OC(=O)C1CC1)C(=O)Nc1cc(C(F)(F)F)ccc1Cl (stereo not given)	none
